Many of the other results were omitted from the sample, so hits are more common in it than they were.
TbREL1 primary = TbREL1 RNA ligase inhibitors, primary screen, biochemical, FRET fluorescence; TbREL1 RNA ligation; RNA-editing ligase 1, mitochondrial (Trypanosoma brucei brucei), P86926; inhibition, % at 9.66 µM; 0.49% of 89,000 active;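 active = inhibition above the mean inhibition across all screened compounds plus 3 SD, cut at about 11% in these data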;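 also: 0% = plate median of test wells and 100% = NSC42067 control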
Target sequence (P86926 whole entry, looked up): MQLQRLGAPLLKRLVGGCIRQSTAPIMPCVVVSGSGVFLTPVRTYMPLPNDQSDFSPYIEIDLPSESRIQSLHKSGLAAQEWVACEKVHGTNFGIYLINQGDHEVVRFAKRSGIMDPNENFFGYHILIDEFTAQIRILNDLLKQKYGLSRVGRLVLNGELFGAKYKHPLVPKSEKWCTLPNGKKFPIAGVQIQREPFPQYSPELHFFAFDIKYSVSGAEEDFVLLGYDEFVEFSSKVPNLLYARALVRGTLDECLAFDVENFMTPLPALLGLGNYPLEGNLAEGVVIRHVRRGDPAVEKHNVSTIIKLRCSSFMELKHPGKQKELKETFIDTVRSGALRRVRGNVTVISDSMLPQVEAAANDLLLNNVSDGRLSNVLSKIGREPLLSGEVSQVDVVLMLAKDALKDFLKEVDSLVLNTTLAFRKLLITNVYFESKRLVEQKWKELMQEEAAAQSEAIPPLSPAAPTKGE
TbREL1 confirm = TbREL1 RNA ligase inhibitors, confirmation, biochemical, FRET fluorescence, triplicate; shares compounds with TbREL1 primary; TbREL1 RNA ligation; inhibition, % at 9.66 µM; 37% of 390 active;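 active = mean inhibition across replicates above a set limit taken from the earlier primary screen, cut at about 11% in these data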;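 also: 0% = REL1 with substrate and DMSO and 100% = REL1 plus control inhibitor NSC42067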
Starred values were filed as active, the others as inactive.

SMILES | TbREL1 primary | others
COc1ccc2c(c1)N=C(c1[nH]c3ccccc3c1CCN1C(=O)c3ccccc3C1=O)[C@]2(O)CCN1C(=O)c2ccccc2C1=O | 2
COc1cc2c(cc1OC)C(c1ccc(-c3ccc(Cl)cc3Cl)o1)=NCC2 | 6
O=c1cc(CN2CCc3ccccc32)nc2sccn12 | 15* | TbREL1 confirm=22*
O=C(NCCCc1ccccc1)OC1CC2CC1[C@H]1CCCCN1C2 (stereo not given in full) | 3
COc1cc(-c2oc3cc(O)cc(O)c3c(=O)c2O[C@@H]2O[C@H](COC3O[C@@H](C)[C@H](O)[C@@H](O)[C@H]3O)[C@@H](O)[C@H](O)[C@H]2O)ccc1O (stereo not given in full) | -4
CC(=O)N1CCN(C(=O)C2CCCN(C(=O)c3ccc4c(c3)NC(=O)CS4)C2)CC1 (stereo not given) | 1
COC(=O)C1=C(C)N(Cc2ccc(C(F)(F)F)cc2)C(=NCc2ccc(C(F)(F)F)cc2)NC1c1ccccc1C(F)(F)F (stereo not given) | 17* | TbREL1 confirm=24*
COc1cccc(C2c3c(ncn(-c4ccccc4)c3=N)Oc3ccc4ccccc4c32)c1OC (stereo not given) | 4
Cc1c(NC(=O)CN2CCN(c3ccccc3)CC2)c(=O)n(-c2ccccc2)n1C | 3
CCC(C)N(C(=O)c1oc(=O)c2ccccc2c1-c1ccc(C)cc1)C(C)CC (stereo not given) | 6
CCOC(=O)Cc1nnc(NC(=O)c2ccccc2OCC)s1 | -2
COC(=O)[C@]12C[C@H](CC(=O)NCc3ccc(OC)c(OC)c3)C(=O)N(Cc3cccc4ccccc34)C1=C[C@H](C(C)C)O[C@@H]2C1CC1 | 9
Oc1ccc(/C=N/N(Cc2ccccc2)c2ccccc2)c(O)c1O | -4
C#CCOCCOCCOCCNc1nc(N2CCOCC2)nc(N2CCN(C(=O)[C@H](CCCCN)n3cc(CCC(=O)O)nn3)CC2)n1 | 1
CCN(C(=O)[C@@H](C)[C@@H](O)c1ccc(C(C)=O)cc1)c1ccccc1 | 1
CNC(C)C(=O)NC(C(=O)N1CCCC1C(=O)Nc1cccc2ncccc12)C(C)C (stereo not given) | -3
FC(F)(F)Oc1cccc(Cn2ccc3ccc(-c4ccc5ccn(Cc6cccc(OC(F)(F)F)c6)c5c4)cc32)c1 | -2
C#CCOCCOCCOCCNc1nc(N2CCOCC2)nc(N2CCN(C(=O)CCCCCCCCCCNC(=O)[C@H](CO)n3cc(CCCSC)nn3)CC2)n1 | -3
CCCCN(C)C(=O)c1cn(C(C)c2ccccc2)nn1 (stereo not given) | 0
Cc1ccc(OCc2nn3c(C4CCCCC4)nnc3s2)cc1 | 3
O=C(Nc1c(-c2ccccc2)nc2ncccn12)c1ccccc1 | -1
O=C(CCC1CCCCC1)NCCN1C2=NC[C@H](Cc3ccc(O)cc3)N2C[C@H]1Cc1ccc(O)cc1 | 3
Cc1cc(C)cc(NC(=O)NC2CCN(S(=O)(=O)c3ccc(F)cc3)CC2)c1 | 4
N#Cc1cccc(NC(=O)OC2CC3CC2[C@H]2CCCCN2[C@H]3Cc2ccccc2)c1 (stereo not given in full) | 2
O=C(Nc1ccc(N2C(=O)CC(c3ccccc3)C2=O)c(Cl)c1)c1ccccn1 (stereo not given) | 5
SMILES | TbREL1 primary | others
CC(C)Cc1ccc(C(C)C(N)=NCCc2ccccc2)cc1 (stereo not given) | 12* | TbREL1 confirm=12*
O=C(NCCc1ccc(F)cc1)c1cc2ccccn2n1 | 2
COCCOC(=O)C1=C(C)N(Cc2ccccc2)C(=O)NC1c1cccc(OC)c1OC (stereo not given) | -1
CCCOc1ccc(C(F)(F)F)cc1NC(=O)CN1C(=O)C(=O)N(CC)C1=O | 0
COc1ccc(CN(C)C(=O)[C@@H](Cc2ccccc2)NC(=O)[C@H]2O[C@@H](n3ccc(N)nc3=O)[C@H](O)[C@@H]2O)cc1OC | -2
Cc1cc(NS(=O)(=O)c2ccc(NC(=O)CSc3nnc(SCc4ccc(Cl)cc4)s3)cc2)nc(C)n1 | -3
CCc1ccc(C=NN2CCN(Cc3ccc(C)cc3C)CC2)cc1 | -5
CCC[C@H]1[C@@H](OC(=O)NCc2ccco2)CC[C@@]23CCCN2C(=O)CCC[C@@H]13 | -3
COc1cc2c(cc1OC)C(c1ccc(-c3ccc(Cl)c(Cl)c3)o1)=NCC2 | 14* | TbREL1 confirm=24*
Cc1nn(C)c(C)c1NC(=O)C12CC3CC(CC(C3)C1)C2 | 2
O=C(SCC(O)C(O)CS)c1cccs1 (stereo not given) | 18* | TbREL1 confirm=4
C[C@H]1[C@@H](NC(=O)C#Cc2ccccc2)CC[C@@]23CCCN2C(=O)CCC[C@@H]13 | 9
CC(=O)c1ccc2c(c1)C1C=CCC1C(c1ccc(S(=O)(=O)N3CCOCC3)cc1)N2 (stereo not given) | -2
C=CCN=C1NC(c2cccc(F)c2)C(C(=O)OC)=C(C)N1Cc1cccc(C(F)(F)F)c1 (stereo not given) | 11* | TbREL1 confirm=12*
Cc1ccc2c(c1)N(CCCC(=O)NCc1ccc(F)cc1)C(=O)CO2 | 0
COC(=O)C1=C(C)N(Cc2cccc(C(F)(F)F)c2)C(=NCC2CC2)NC1c1ccccc1C(F)(F)F (stereo not given) | 15* | TbREL1 confirm=15*
CC(C)CNC(=O)OCc1cn(Cc2cccc(F)c2F)nn1 | 1
COc1ccc(NC(=S)N(CCCN2CCCC2)Cc2cccs2)cc1 | -3
CC(C)(C)OC(=O)N1CCC(N[C@@H](Cc2c[nH]c3ccccc23)C(=O)NCC(c2ccccc2)c2ccccc2)(C(=O)NC2CCCCC2)CC1 | 0
Cc1nc2ccc(S(=O)(=O)NCC(=O)N(C)Cc3ccc(F)cc3)cc2s1 | 0
COC(=O)c1ccc(Cn2cc([N+](=O)[O-])cn2)cc1 | 3
O=Cc1ccc(-c2cccc(C(=O)O)c2)o1 | 1
CCn1c(COc2ccc(C)cc2)nnc1SCc1cccc(C(F)(F)F)c1 | -1
CCn1c2ccccc2c2cc(NC(=O)COC(=O)c3cc(Cl)c(N)cc3OC)ccc21 | 12* | TbREL1 confirm=8
Cc1nc2cc(C(=O)N3CCN(C(=O)OCc4ccccc4)CC3)ccc2n1C1CCCC1 | -4
SMILES | TbREL1 primary | others
COc1ccc(Cn2c(C)cc(O)cc2=O)cc1 | 4
CC(=O)Nc1ccc(S(=O)(=O)N2CCN(c3ccc(C(C)=O)cc3)CC2)cc1 | 5
COc1cc(C(=O)N2CCN(c3cccc(C)c3C)CC2)ccc1OCC(=O)N1CCOCC1 | 13* | TbREL1 confirm=0
O=C(c1cc([N+](=O)[O-])cc([N+](=O)[O-])c1)N1CCN(Cc2ccc3c(c2)OCO3)CC1 | -2
O=C(O)c1cc(Sc2ccc(Br)cc2)nc2ccccc12 | 0
O=C(OCC#CCSc1nnc(-c2cccc3ccccc23)o1)c1ccccc1F | -1
COC(=O)C1=C(C)N(C)C(=NCc2ccccc2)NC1c1ccccc1C(F)(F)F (stereo not given) | 9
CC(C)(C)C1=Nn2c(nnc2-c2ccc(C(C)(C)C)cc2)SC1 | 1
COC(=O)c1ccc2nc(-c3ccc(C)cc3)c(Cc3cccc(F)c3)n2c1 | 7
CSCCCNC(=O)C1CCN(S(=O)(=O)c2ccc3[nH]c(=O)oc3c2)CC1 | -1
COC(=O)C1=C(C)N(Cc2ccccc2)C(=NCc2cc(OC)c(OC)c(OC)c2)N[C@H]1CCc1ccccc1 | 3
CCOc1ccc(OCCSc2nc(C)cc(=O)[nH]2)cc1 | 11* | TbREL1 confirm=3
CC1CCN(C2CCN(S(=O)(=O)c3ccc(C(F)(F)F)cc3)CC2)CC1 | 24* | TbREL1 confirm=0
N#Cc1c(SCC(=O)Nc2nccs2)sc2c(O)cc(=O)[nH]c12 | 38* | TbREL1 confirm=23*
CCCCCCCN1C(Nc2ccccc2)=NC[C@@H]1CC(C)C | 12* | TbREL1 confirm=20*
O=Nc1c(O)n(Cc2ccccc2)c2ccccc12 | -1
Cc1ccc2nsnc2c1NC(=O)Cc1ccc(Cl)cc1 | -1
O=C(CSc1nnc(-c2ccccc2)n1-c1ccccc1)Nc1ccc(Oc2ccccc2)cc1 | -1
Cc1cc(NS(=O)(=O)c2ccc(NC(=O)CSc3nnc(-c4ccccn4)n3Cc3ccco3)cc2)nc(C)n1 | 4
Cc1n[nH]c(C)c1NC(=O)CN1CCN(S(=O)(=O)c2ccc(C(F)(F)F)cc2)CC1 | 11* | TbREL1 confirm=4
COc1ccc(C(C(=O)N(C)C2CCCC2)N(Cc2ccc(F)cc2)C(=O)c2ccc3ccccc3c2)cc1OC (stereo not given) | -4
CC(O)CNc1ncnc2cc(-c3ccc(F)cc3)sc12 (stereo not given) | 7
O=C(Nc1nc2c(s1)CCCC2)c1ccc(S(=O)(=O)N2CCCc3ccccc32)cc1 | 6
C#CCOCCOCCOCCNc1nc(N2CCN(C(=O)[C@H]([C@@H](C)CC)n3cc([C@@H](N)CO)nn3)CC2)nc(N2CCN(C(=O)[C@H](CCCCN)n3cc([C@@H](N)CO)nn3)CC2)n1 | 5

Bioassay records as filed in PubChem.
